Screens as filed in PubChem BioAssay.
VDR inh: vitamin D3 receptor (human) inhibition | P11473 | AID 504847 | Potency, µM, usual class: inhibitors | VDR-SRC2-3 peptide fluorescence polarization, 2 h | 400,000 compounds, 0.93% hits
Target sequence (P11473 whole entry, looked up): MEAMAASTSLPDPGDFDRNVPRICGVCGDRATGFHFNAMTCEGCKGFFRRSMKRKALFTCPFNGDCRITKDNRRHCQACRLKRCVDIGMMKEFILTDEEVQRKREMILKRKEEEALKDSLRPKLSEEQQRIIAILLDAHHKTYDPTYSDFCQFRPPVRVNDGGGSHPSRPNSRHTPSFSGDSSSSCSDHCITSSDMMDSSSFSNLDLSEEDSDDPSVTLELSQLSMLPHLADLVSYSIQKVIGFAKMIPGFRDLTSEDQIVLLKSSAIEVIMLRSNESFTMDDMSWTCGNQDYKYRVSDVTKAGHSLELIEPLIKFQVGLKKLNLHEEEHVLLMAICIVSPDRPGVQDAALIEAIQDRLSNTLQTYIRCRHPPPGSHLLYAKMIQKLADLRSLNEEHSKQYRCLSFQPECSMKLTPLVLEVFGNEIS
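VDR–SRC2-3 interaction, FP format. Cmpds 23 nl via pintool, brief spin, 2 h ambient incubation.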
TDP1 inh: inhibitors of human tyrosyl-DNA phosphodiesterase TDP1. Q9NUW8. recombinant TDP1, AlphaScreen DNA substrate cleavage. Potency, µM (highest dose often 130 µM), actives largely listed as inhibitors. 350,000 compounds, 0.28% hits; also: nearly all actives have a fitted effect of over 40% in size
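Steps: enzyme plus compound, 15 min RT; add biotin/phosphotyrosine-FITC oligonucleotide (15 nM final), react 5 min; add donor/acceptor beads (10 ug/ml final), 10 min; read AlphaScreen. Tdp1 at 1 nM final.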
GCN5L2 inh: blocks human GCN5L2 histone acetyltransferase | Q92830 | GCN5L2 HAT assay, ThioGlo1 CoA-SH fluorescence | AID 504327 | 390,000 compounds, 0.21% hits | Potency, µM (highest dose often 58.9 µM), actives largely listed as inhibitors
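Preincubate 20nM GCN5L2 with compound 15 min, RT → add 50uM ThioGlo1 + 75uM H3(1-25) + 70uM acetyl-CoA → read fluorescence 0 and 20 min. Primary qHTS; fluorescent artifacts likely.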
PLK1 PBD inh: inhibitors of human PLK1 polo-box domain binding; P53350; Plk1 PBD binding of FITC phosphopeptide, fluorescence polarization; Potency, µM, most hits filed as inhibitors; 360,000 compounds, 2.8% hits; AID 720504; also: series mostly up to about 57 µM; nearly all actives have a fitted effect of over 65% in size
DT40 TDP1 no CPT: qHTS for Inhibitors of human tyrosyl-DNA phosphodiesterase 1 (TDP1): qHTS in cells in absence of CPT; DT40 Tdp1-/- hTDP1 cells, no CPT, ATP luminescence, 48 h; Potency, µM (doses to about 46.2 µM), usual class: inhibitors; 420,000 compounds, 15% hits; AID 686978, 2013; also: nearly all actives have a fitted effect of over 55% in size
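DT40 Tdp1-/-;hTDP1 cells, no CPT (DMSO vehicle only), 400 cells/well; compounds pin-transferred; ≥48 hr, 37 °C; CellTiter-Glo 30 min RT dark, luminescence read.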
TDP1 cell CPT: DT40-hTDP1 cell growth loss with CPT. chicken DT40 Tdp1-/-;hTDP1 cells + 20 nM CPT, ATP luminescence, 48 h. Potency, µM (top dose mostly 46.2 µM), usual class: inhibitors. 420,000 compounds, 12% hits. AID 686979; also: nearly all actives have a fitted effect of over 55% in size
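Cell growth measured by CellTiter-Glo luminescence after a minimum 48 h, 37 C compound exposure with 20 nM CPT in Tdp1-knockout DT40 cells stably expressing hTDP1, seeded 400/well; qHTS titration format.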
Large screens that a line does not name were inactive. An excerpt weighted towards active compounds, which were near 18% of everything screened. Calls follow the shape of the dose curve; as a rule, active = well fitted curve in the direction sought with a large enough effect; inconclusive = small, poorly fitted or top-dose-only effect, or another doubt; inactive = no such curve, though single readings can be large; an effect the other way counts as inactive or inconclusive.

CCCCCNC(=O)C(c1ccc(OC)cc1)n1c(=O)c(-c2cc3ccccc3[nH]2)nc2ccccc21 (centres undefined)	DT40 TDP1 no CPT inconclusive, TDP1 cell CPT inconclusive (no result: VDR inh, TDP1 inh, GCN5L2 inh)
O=C(OCC#CCSc1nnc(-c2cccc3ccccc23)o1)c1ccc(SC(F)(F)F)cc1	none (no result: VDR inh, GCN5L2 inh, PLK1 PBD inh, DT40 TDP1 no CPT, TDP1 cell CPT)
COc1ccc(-c2nc3ccc(Cl)cn3c2Cc2ccccc2)cc1OC	DT40 TDP1 no CPT inconclusive (no result: VDR inh, TDP1 inh, GCN5L2 inh)
Cc1cccnc1NC(=O)c1nn(C)c2c1CS(=O)(=O)c1ccccc1-2	none
Clc1ccc(CNc2cc(-c3ccccc3)nc3nncn23)cc1	DT40 TDP1 no CPT 13µM, TDP1 cell CPT 16µM (no result: PLK1 PBD inh)
COc1ccc(C(=O)Nc2cccc(OC(=O)c3ccc(C)c(C)c3)c2)cc1	DT40 TDP1 no CPT 23.1µM
COc1cc(C2=NOC(C(=O)NCc3cccs3)C2)cc(OC)c1OC (centres undefined)	DT40 TDP1 no CPT 1.6µM, TDP1 cell CPT 2.3µM
CC1=NNC(=O)C1CCC(=O)N/N=C/c1ccc(Cl)cc1Cl (centres undefined)	none
COc1ccc(CCN(C)Cc2ccc(OCc3ccccc3)c(OC)c2)cc1OC	DT40 TDP1 no CPT inconclusive, TDP1 cell CPT inconclusive
O=C(C1CCN(S(=O)(=O)c2ccccc2)CC1)N1CCN(c2ccccc2)CC1	DT40 TDP1 no CPT 21µM, TDP1 cell CPT inconclusive
CCCCC(=O)Nc1sc2c(c1C(=O)OCC)CCC(C=O)=C2Cl	none (no result: VDR inh, PLK1 PBD inh, DT40 TDP1 no CPT, TDP1 cell CPT)
Cc1ccc(C2CC(c3cccs3)=NN2S(=O)(=O)c2ccc(C)cc2)cc1 (centres undefined)	DT40 TDP1 no CPT 23µM, TDP1 cell CPT 21µM
FC(F)(F)c1nc2nccnc2[nH]1	DT40 TDP1 no CPT inconclusive (no result: VDR inh, TDP1 inh, GCN5L2 inh)
O=C(c1[nH]c(C(F)(F)F)nc1-c1ccccc1)N1CCN(c2ncccc2C(F)(F)F)CC1	DT40 TDP1 no CPT inconclusive, TDP1 cell CPT inconclusive (no result: VDR inh, TDP1 inh, GCN5L2 inh)
C=CCn1c(C)cc(C(=O)COC(=O)c2cncc(Br)c2)c1C	DT40 TDP1 no CPT inconclusive, TDP1 cell CPT 18µM
COc1ccccc1NC(=O)C/C(C)=N/NC(=O)C12CC3CC(CC(C3)C1)C2	TDP1 cell CPT inconclusive
CCOc1ccc(C/C(O)=C2\C(=O)CC(C)(C)CC2=NCC(=O)O)cc1OCC	none
Cc1cc(C)cc(NS(=O)(=O)c2ccc(NC(=S)NC(=O)c3ccc(Br)o3)cc2)c1	DT40 TDP1 no CPT 16.4µM, TDP1 cell CPT 16.4µM
Cc1nn(-c2ccccc2)c2nc(C3CC3)cc(C(=O)Nc3ccc(F)cc3)c12	DT40 TDP1 no CPT 21µM, TDP1 cell CPT 16µM (no result: PLK1 PBD inh)
CC(=O)N1c2ccc(S(=O)(=O)N(C)c3cc(C)ccc3C)cc2CC1C (centres undefined)	DT40 TDP1 no CPT 23.1µM, TDP1 cell CPT inconclusive (no result: TDP1 inh)
COc1ccc(C2=NOC(C(=O)NCc3ccccn3)C2)cc1 (centres undefined)	PLK1 PBD inh 27µM
O=C(N/N=C\c1ccc(O)c([N+](=O)[O-])c1)C1COc2ccccc2O1 (centres undefined)	GCN5L2 inh inconclusive
CC[C@@H](C)CCCCC(=O)N[C@@H](CCNCS(=O)(=O)O)C(=O)N[C@H](C(=O)N[C@@H](CCNCS(=O)(=O)O)C(=O)N[C@H]1CCNC(=O)[C@H]([C@@H](C)O)NC(=O)[C@H](CCNCS(=O)(=O)O)NC(=O)[C@H](CCNCS(=O)(=O)O)NC(=O)[C@H](CC(C)C)NC(=O)[C@@H](CC(C)C)NC(=O)[C@H](CCNCS(=O)(=O)O)NC1=O)[C@@H](C)O	DT40 TDP1 no CPT 9.4µM, TDP1 cell CPT inconclusive (no result: VDR inh, TDP1 inh, GCN5L2 inh, PLK1 PBD inh)
c1ccc(-c2cn(-c3ccccc3)c3ncnc(NCCCN4CCOCC4)c23)cc1	DT40 TDP1 no CPT inconclusive, TDP1 cell CPT inconclusive
CCOc1ccc2nc3cc(N=Nc4ccc(N)nc4N)ccc3c(N)c2c1	PLK1 PBD inh inconclusive, DT40 TDP1 no CPT 2.59µM, TDP1 cell CPT 5.8µM (no result: TDP1 inh, GCN5L2 inh)
Cn1cccc1C(=O)OCC(=O)N1CCN(c2ccccc2)CC1	DT40 TDP1 no CPT inconclusive
COc1ccc(-c2noc(C3CC(=O)N(c4ccccc4)C3)n2)c(OC)c1 (centres undefined)	none (no result: PLK1 PBD inh)
CCN(CC)Cc1c(O)ccc2c(=O)c(-c3ccccc3OC)coc12	none (no result: TDP1 inh)
COc1ccc(S(=O)(=O)N2CCN(CC(=O)N3CCc4ccccc4C3)CC2)cc1OC	DT40 TDP1 no CPT inconclusive
CCOc1ccc(C=NNc2ccc(S(=O)(=O)Nc3ccccc3C(=O)O)cc2[N+](=O)[O-])cc1OC	GCN5L2 inh inconclusive, PLK1 PBD inh inconclusive (no result: TDP1 inh)
N#Cc1nc(COc2ccccc2Cl)oc1NCCc1ccccc1	DT40 TDP1 no CPT 16µM, TDP1 cell CPT inconclusive (no result: PLK1 PBD inh)
CCN(CC)S(=O)(=O)c1ccc(C(=O)Nc2nnc(-c3ccco3)o2)cc1	DT40 TDP1 no CPT 23µM, TDP1 cell CPT inconclusive
COc1ccc(C(CC(=O)c2ccc3c(c2)OCO3)C(=O)O)cc1OC (centres undefined)	none (no result: VDR inh, TDP1 inh, GCN5L2 inh)
O=C(NCc1ccccc1F)c1ccncc1	none
Cc1nn(C)c(Oc2cccc(C(F)(F)F)c2)c1C#N	none
CC(=O)N1c2ccc(S(=O)(=O)NCC3CCC(C(=O)NCCC(C)C)CC3)cc2CC1C (centres undefined)	DT40 TDP1 no CPT 16µM, TDP1 cell CPT 15µM (no result: PLK1 PBD inh)
O=C(CN(C1CCCCC1)C1CCCCC1)N1CCc2ccccc2C1	DT40 TDP1 no CPT 16µM, TDP1 cell CPT inconclusive
CNC(=O)CCCc1nc(-c2ccccc2Cl)no1	PLK1 PBD inh 24µM
COc1ccc(-n2c(=O)c3ccc(C(=O)NCc4ccc(C)cc4)cc3n(Cc3ccc(Cl)cc3)c2=O)cc1	none (no result: PLK1 PBD inh)
O=C(Nc1ccccc1N1CCCCC1)c1ccc(Cl)c([N+](=O)[O-])c1	DT40 TDP1 no CPT 18µM, TDP1 cell CPT inconclusive
Cc1ccc(Cl)cc1N1CCN(C(=O)C2CCN(S(=O)(=O)Cc3ccccc3)CC2)CC1	DT40 TDP1 no CPT 13µM, TDP1 cell CPT 4.1µM (no result: PLK1 PBD inh)
COc1ccc(-c2coc3ccc(OC4OC(COC(C)=O)C(OC(C)=O)C(OC(C)=O)C4OC(C)=O)cc3c2=O)cc1 (centres undefined)	DT40 TDP1 no CPT 1.1µM, TDP1 cell CPT 2.7µM (no result: VDR inh, GCN5L2 inh, PLK1 PBD inh)
Cn1c(=O)n(CC(N)=O)c(=O)c2c1nc1n2CCCN1Cc1ccccc1	none (no result: TDP1 inh)
O=C(Nc1ccc(-c2csc(Nc3ccccc3)n2)cc1)c1cc([N+](=O)[O-])cc(C(F)(F)F)c1	DT40 TDP1 no CPT 18µM, TDP1 cell CPT inconclusive
